PubChem BioAssay AID1159580 (chemical genetic matrix, 2015)
Values joined by “and” are separate entries in the source; they are usually repeats but may differ in a detail not shown here. Equal values may be shown once. In all, about 5,500 compounds went through this assay and about 2,000 (36%) were called active. Another 18% or so got no clear call; they are omitted. Rule as the data show it: active = normalized growth mostly below about 0.91 (no sharp cut-off); inconclusive = no clear call, values can overlap the other calls; inactive = mostly above about 0.92. This is one part of the list.

Test: chemical genetic growth profiling, strain panel (AID 1159580);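 also: tested at 20 µM; growth read once vehicle control cultures reached saturation at 30 °C; 1 = growth at the plate median or of vehicle wells; lower values mean less growth of the strain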
Details: growth OD
[1] = S. cerevisiae deletion strains, locus YDL101C, strain DUN1, hits give low values
[2] = S. cerevisiae deletion strains, locus YGR052W, strain FMP48, hits give low values
[3] = S. cerevisiae deletion strains, locus YHR030C, strain SLT2, hits give low values
[4] = S. cerevisiae deletion strains, locus YHR079C, strain IRE1, hits give low values
[5] = S. cerevisiae deletion strains, locus YHR082C, strain KSP1, hits give low values
[6] = S. cerevisiae deletion strains, locus YJL095W, strain BCK1, hits give low values
[7] = S. cerevisiae deletion strains, locus YJR066W, strain TOR1, hits give low values
[8] = S. cerevisiae deletion strains, locus YKL203C, strain TOR2, hits give low values
[9] = S. cerevisiae deletion strains, locus YLR113W, strain HOG1, hits give low values
[10] = S. cerevisiae deletion strains, locus YNL183C, strain NPR1, hits give low values
[11] = S. cerevisiae deletion strains, locus YNL207W, strain RIO2, hits give low values
[12] = S. cerevisiae deletion strains, locus YOR119C, strain RIO1, hits give low values
[13] = S. cerevisiae deletion strains, locus YOR231W, strain MKK1, hits give low values
[14] = S. cerevisiae deletion strains, locus YPL256C, strain CLN2, hits give low values

Measured: normalized growth

C=CCOc1ccc(/C=C/[N+](=O)[O-])cc1
active: S. cerevisiae deletion strains, locus YAR019C, strain CDC15, hits give low values 0.0985 | S. cerevisiae deletion strains, locus YBL105C, strain PKC1, hits give low values 0.0881 | S. cerevisiae deletion strains, locus YBR135W, strain CKS1, hits give low values 0.0822 | S. cerevisiae deletion strains, locus YBR136W, strain MEC1, hits give low values 0.095 | S. cerevisiae deletion strains, locus YBR160W, strain CDC28, hits give low values 0.0851 | S. cerevisiae deletion strains, locus YDL017W, strain CDC7, hits give low values 0.0853 | S. cerevisiae deletion strains, locus YDL028C, strain MPS1, hits give low values 0.0971 | [1] 0.108 | S. cerevisiae deletion strains, locus YDL108W, strain KIN28, hits give low values 0.1 | S. cerevisiae deletion strains, locus YDL132W, strain cdc53, hits give low values 0.0933 | S. cerevisiae deletion strains, locus YDL214C, strain PRR2, hits give low values 0.0888 | S. cerevisiae deletion strains, locus YDR052C, strain DBF4, hits give low values 0.0837 | S. cerevisiae deletion strains, locus YDR054C, strain cdc34, hits give low values 0.0953 | S. cerevisiae deletion strains, locus YDR477W, strain SNF1, hits give low values 0.104 | S. cerevisiae deletion strains, locus YER123W, strain YCK3, hits give low values 0.105 | S. cerevisiae deletion strains, locus YER133W, strain GLC7, hits give low values 0.096 | S. cerevisiae deletion strains, locus YFL009W, strain cdc4, hits give low values 0.0895 | S. cerevisiae deletion strains, locus YFL029C, strain CAK1, hits give low values 0.094 | S. cerevisiae deletion strains, locus YFR003C, strain YPI1, hits give low values 0.0875 | S. cerevisiae deletion strains, locus YFR019W, strain FAB1, hits give low values 0.0967 | S. cerevisiae deletion strains, locus YFR028C, strain CDC14, hits give low values 0.0822 | S. cerevisiae deletion strains, locus YGR040W, strain KSS1, hits give low values 0.0972 | [2] 0.116 | S. cerevisiae deletion strains, locus YGR092W, strain DBF2, hits give low values 0.106 | [3] 0.12 | [4] 0.118 | [5] 0.124 | S. cerevisiae deletion strains, locus YHR205W, strain SCH9, hits give low values 0.00436 | S. cerevisiae deletion strains, locus YIL147C, strain SLN1, hits give low values 0.116 | [6] 0.124 | S. cerevisiae deletion strains, locus YJL128C, strain PBS2, hits give low values 0.154 | S. cerevisiae deletion strains, locus YJL157C, strain FAR1, hits give low values 0.0842 | S. cerevisiae deletion strains, locus YJR016C, strain ILV3, hits give low values 0.0828 | S. cerevisiae deletion strains, locus YJR066W, strain TOR1 (second series), hits give low values 0.0922 | [7] 0.118 | S. cerevisiae deletion strains, locus YKL048C, strain ELM1, hits give low values 0.107 | S. cerevisiae deletion strains, locus YKL067W, strain YNK1, hits give low values 0.0924 | S. cerevisiae deletion strains, locus YKL101W, strain HSL1, hits give low values 0.0997 | S. cerevisiae deletion strains, locus YKL193C, strain SDS22, hits give low values 0.0826 | [8] 0.104 | [9] 0.147 | S. cerevisiae deletion strains, locus YLR133W, strain CKI1, hits give low values 0.102 | S. cerevisiae deletion strains, locus YLR403W, strain SFP1, hits give low values -0.00907 | S. cerevisiae deletion strains, locus YML070W, strain DAK1, hits give low values 0.0908 | S. cerevisiae deletion strains, locus YMR001C, strain CDC5, hits give low values 0.0861 | S. cerevisiae deletion strains, locus YMR205C, strain PFK2 (second series), hits give low values 0.095 | S. cerevisiae deletion strains, locus YMR277W, strain FCP1, hits give low values 0.0876 | S. cerevisiae deletion strains, locus YNL006W, strain LST8, hits give low values 0.0846 | S. cerevisiae deletion strains, locus YNL020C, strain ARK1, hits give low values 0.0937 | S. cerevisiae deletion strains, locus YNL161W, strain CBK1, hits give low values 0.0814 | [10] 0.127 | [11] 0.0904 | S. cerevisiae deletion strains, locus YNL222W, strain SSU72, hits give low values 0.0824 | S. cerevisiae deletion strains, locus YNL307C, strain MCK1 (second series), hits give low values 0.102 | S. cerevisiae deletion strains, locus YOL078W, strain AVO1, hits give low values 0.083 | S. cerevisiae deletion strains, locus YOL136C, strain PFK27, hits give low values 0.0949 | S. cerevisiae deletion strains, locus YOR061W, strain CKA2, hits give low values 0.0943 | [12] 0.112 | [13] 0.109 | S. cerevisiae deletion strains, locus YOR329C, strain SCD5, hits give low values 0.0843 | S. cerevisiae deletion strains, locus YPL031C, strain PHO85, hits give low values 0.102 | S. cerevisiae deletion strains, locus YPL153C, strain RAD53, hits give low values 0.0983 | S. cerevisiae deletion strains, locus YPL204W, strain HRR25, hits give low values 0.0984 | S. cerevisiae deletion strains, locus YPL209C, strain IPL1, hits give low values 0.0828 | [14] 0.134 | S. cerevisiae deletion strains, locus YPR025C, strain CCL1, hits give low values 0.0851 | S. cerevisiae deletion strains, locus YPR106W, strain ISR1, hits give low values 0.0928 | S. cerevisiae deletion strains, locus YPR111W, strain DBF20, hits give low values 0.154 | S. cerevisiae deletion strains, strain NNK1, hits give low values 0.1 | S. cerevisiae deletion strains, strain TSCII, hits give low values 0.0928

CSc1ccc(/C=C/[N+](=O)[O-])cc1
active: S. cerevisiae deletion strains, locus YAL013W, strain DEP1, hits give low values 0.0558 | S. cerevisiae deletion strains, locus YBR229C, strain ROT2, hits give low values 0.0536 | S. cerevisiae deletion strains, locus YCL061C, strain MRC1, hits give low values 0.0551 | [1] 0.0652 | S. cerevisiae deletion strains, locus YDL134C, strain PPH21, hits give low values 0.0471 | S. cerevisiae deletion strains, locus YDR150W, strain NUM1, hits give low values 0.582 | S. cerevisiae deletion strains, locus YEL061C, strain CIN8, hits give low values 0.0542 | [2] 0.131 | S. cerevisiae deletion strains, locus YGR078C, strain PAC10, hits give low values 0.0514 | [3] 0.0754 and 0.122 | [4] 0.176 | [5] 0.118 | S. cerevisiae deletion strains, locus YHR087W, strain rtc3, hits give low values 0.0549 | [6] 0.126 | S. cerevisiae deletion strains, locus YJR043C, strain POL32, hits give low values 0.0504 | [7] 0.114 | S. cerevisiae deletion strains, locus YJR075W, strain HOC1, hits give low values 0.0722 | S. cerevisiae deletion strains, locus YKL171W, strain NNK1, hits give low values 0.104 | S. cerevisiae deletion strains, locus YKL190W, strain CNB1, hits give low values 0.0461 | [8] 0.107 | S. cerevisiae deletion strains, locus YLR039C, strain RIC1, hits give low values 0.0613 | S. cerevisiae deletion strains, locus YLR058C, strain SHM2 (second series), hits give low values 0.0502 | S. cerevisiae deletion strains, locus YLR085C, strain ARP6, hits give low values 0.0653 | [9] 0.179 | S. cerevisiae deletion strains, locus YLR262C, strain YPT6, hits give low values 0.0583 | S. cerevisiae deletion strains, locus YML094W, strain GIM5, hits give low values 0.0645 | S. cerevisiae deletion strains, locus YMR219W, strain ESC1, hits give low values 0.0483 | S. cerevisiae deletion strains, locus YMR263W, strain SAP30, hits give low values 0.0556 | S. cerevisiae deletion strains, locus YNL153C, strain GIM3, hits give low values 0.0516 | [10] 0.138 | [11] 0.0972 | S. cerevisiae deletion strains, locus YNL298W, strain CLA4 (second series), hits give low values 0.0614 | S. cerevisiae deletion strains, locus YNL322C, strain KRE1, hits give low values 0.0528 | S. cerevisiae deletion strains, locus YNR030W, strain Alg12, hits give low values 0.0591 | S. cerevisiae deletion strains, locus YOL006C, strain TOP1, hits give low values 0.068 | [12] 0.119 | [13] 0.133 | S. cerevisiae deletion strains, locus YPL055C, strain LGE1, hits give low values 0.0721 | S. cerevisiae deletion strains, locus YPL241C, strain CIN2, hits give low values 0.0816 | [14] 0.17 | S. cerevisiae deletion strains, locus YPR135W, strain CTF4, hits give low values 0.202 | S. cerevisiae strains, strain wild type, hits give low values 0.0455
